Source: PubChem BioAssay (EPA / NIEHS)
Results filed as inconclusive are left out. Activity calls are given as the source filed them. The calls were made as follows: active = hit-call score of the fitted dose curve at least 0.9, where 1 is the maximum; inconclusive = response in the unintended direction; inactive = score below 0.9.

Legend:
[1] = target: Estrogen receptor (Homo sapiens) + Estrogen receptor beta (Homo sapiens) (UniProt P03372+Q92731); assay: OT_ER_ERaERb_1440: Odyssey Thera (OT) 24-hour HEK293T Protein-Complementation Assay for Estrogen Receptor-alpha/-beta Homodimer (AID 2283356);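 also: heteromer of ER alpha and ER beta binding domains; hits raise reporter fluorescence and both agonists and antagonists give an increase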
Chain of Estrogen receptor (Homo sapiens) + Estrogen receptor beta (Homo sapiens) (P03372 whole entry, looked up, the tested form may be a part): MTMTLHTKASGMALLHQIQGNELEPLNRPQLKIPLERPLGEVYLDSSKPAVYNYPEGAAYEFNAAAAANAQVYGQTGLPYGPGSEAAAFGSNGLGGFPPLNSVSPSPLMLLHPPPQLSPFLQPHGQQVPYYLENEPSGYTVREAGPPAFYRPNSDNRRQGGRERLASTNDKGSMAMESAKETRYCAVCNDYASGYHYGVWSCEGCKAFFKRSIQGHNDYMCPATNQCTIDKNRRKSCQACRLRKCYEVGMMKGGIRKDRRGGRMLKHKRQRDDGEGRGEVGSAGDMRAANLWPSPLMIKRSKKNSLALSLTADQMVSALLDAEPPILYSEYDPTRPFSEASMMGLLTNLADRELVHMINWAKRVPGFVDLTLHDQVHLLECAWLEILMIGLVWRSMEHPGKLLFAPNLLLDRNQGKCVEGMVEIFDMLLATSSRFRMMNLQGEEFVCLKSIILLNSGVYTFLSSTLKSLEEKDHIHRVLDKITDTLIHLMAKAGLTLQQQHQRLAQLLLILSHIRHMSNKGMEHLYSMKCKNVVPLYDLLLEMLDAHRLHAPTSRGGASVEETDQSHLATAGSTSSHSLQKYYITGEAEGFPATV
Chain of Estrogen receptor (Homo sapiens) + Estrogen receptor beta (Homo sapiens) (Q92731 whole entry, looked up, the tested form may be a part): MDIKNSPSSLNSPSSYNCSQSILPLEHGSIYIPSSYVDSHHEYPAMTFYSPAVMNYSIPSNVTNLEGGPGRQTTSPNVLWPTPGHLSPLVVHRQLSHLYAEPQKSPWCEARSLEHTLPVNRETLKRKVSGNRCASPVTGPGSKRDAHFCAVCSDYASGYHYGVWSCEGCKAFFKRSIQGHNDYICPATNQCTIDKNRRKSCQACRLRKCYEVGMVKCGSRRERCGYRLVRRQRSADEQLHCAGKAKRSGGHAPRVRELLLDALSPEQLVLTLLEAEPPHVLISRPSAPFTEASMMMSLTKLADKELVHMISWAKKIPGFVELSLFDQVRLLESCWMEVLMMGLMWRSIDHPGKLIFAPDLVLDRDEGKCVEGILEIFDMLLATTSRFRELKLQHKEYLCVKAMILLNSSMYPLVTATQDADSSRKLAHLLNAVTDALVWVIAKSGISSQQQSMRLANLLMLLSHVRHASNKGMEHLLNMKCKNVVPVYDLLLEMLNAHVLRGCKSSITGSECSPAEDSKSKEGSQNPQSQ
Outline: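 Fragment complementation between ER alpha (310-547) and ER beta (263-489) ligand-binding domains in HEK293T cells; signal read 24 h post-dosing by laser scanning cytometer. Gain of fluorescence relative to DMSO fitted.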

[2] = target: Glucocorticoid receptor (Homo sapiens) (UniProt P04150); assay: NVS_NR_hGR: NovaScreen (NVS) Nuclear Receptor Binding Assay for human Glucocorticoid Receptor (GR) (AID 2283363);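 as to AC50: activity is loss of specific radioligand binding signal relative to DMSO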
Chain of Glucocorticoid receptor (Homo sapiens) (P04150 whole entry, looked up): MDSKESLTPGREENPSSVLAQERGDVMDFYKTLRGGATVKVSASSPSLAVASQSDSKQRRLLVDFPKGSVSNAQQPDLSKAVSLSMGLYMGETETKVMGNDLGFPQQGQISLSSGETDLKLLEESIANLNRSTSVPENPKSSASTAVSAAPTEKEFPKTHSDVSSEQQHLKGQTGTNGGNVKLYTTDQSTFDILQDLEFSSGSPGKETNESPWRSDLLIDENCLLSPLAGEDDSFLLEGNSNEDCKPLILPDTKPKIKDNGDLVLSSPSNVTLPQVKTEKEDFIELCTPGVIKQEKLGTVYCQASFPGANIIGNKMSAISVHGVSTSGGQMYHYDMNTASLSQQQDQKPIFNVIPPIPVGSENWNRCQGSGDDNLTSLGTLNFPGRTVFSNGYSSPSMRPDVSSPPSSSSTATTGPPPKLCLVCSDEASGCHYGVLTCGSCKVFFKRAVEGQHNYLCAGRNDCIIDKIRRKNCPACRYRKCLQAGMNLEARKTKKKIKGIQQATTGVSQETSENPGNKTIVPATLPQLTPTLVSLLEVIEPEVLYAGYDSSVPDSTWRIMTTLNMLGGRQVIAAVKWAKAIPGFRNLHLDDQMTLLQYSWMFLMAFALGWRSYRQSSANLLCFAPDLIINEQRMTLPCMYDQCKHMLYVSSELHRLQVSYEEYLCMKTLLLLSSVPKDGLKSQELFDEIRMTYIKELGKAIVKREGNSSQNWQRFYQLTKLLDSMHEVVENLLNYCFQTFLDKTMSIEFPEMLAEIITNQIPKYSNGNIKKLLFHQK
Outline: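 Filter scintillation readout of tritiated/iodinated radioligand displaced by test chemical; cell-free extracted protein; 16 h. DMSO = negative control/baseline. Duplicate single-point 25 uM screen, then concentration-response on actives.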

[3] = target: human Peroxisome Proliferator-activated Receptor alpha (PPARa), PPARA (gene 5465) (UniProt Q07869); assay: NVS_NR_hPPARa: NovaScreen (NVS) Nuclear Receptor Binding Assay for human Peroxisome Proliferator-activated Receptor alpha (PPARa) (AID 2283359);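 also: activity means loss of TR-FRET signal versus DMSO baseline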
Chain of human Peroxisome Proliferator-activated Receptor alpha (PPARa), PPARA (gene 5465) (Q07869 whole entry, looked up): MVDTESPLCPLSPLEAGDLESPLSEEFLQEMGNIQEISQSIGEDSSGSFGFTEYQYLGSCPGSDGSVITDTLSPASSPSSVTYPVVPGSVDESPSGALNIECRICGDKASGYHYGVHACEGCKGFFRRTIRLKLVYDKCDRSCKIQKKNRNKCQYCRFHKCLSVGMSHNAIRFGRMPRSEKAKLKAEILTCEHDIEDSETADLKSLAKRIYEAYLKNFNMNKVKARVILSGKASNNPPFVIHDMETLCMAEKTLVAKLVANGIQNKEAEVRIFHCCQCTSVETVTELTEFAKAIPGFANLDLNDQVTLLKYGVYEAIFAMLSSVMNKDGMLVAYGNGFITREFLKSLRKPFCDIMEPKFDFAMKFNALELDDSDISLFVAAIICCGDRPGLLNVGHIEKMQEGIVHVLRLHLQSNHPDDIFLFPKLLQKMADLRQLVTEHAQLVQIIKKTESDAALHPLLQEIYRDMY
Outline: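 TR-FRET signal measured at 1 h post-dosing; loss-of-signal versus DMSO negative control taken as activity. Extracted gene-protein, cell-free format. Initial single-point duplicates at 25 uM, then concentration-response retests.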

[4] = target: guinea pig Sigma Receptor, Non-selective Binding, SIGMAR1 (gene 100135589) (UniProt Q60492); assay: NVS_OR_gSIGMA_NonSelective: NovaScreen (NVS) Nuclear Receptor Binding Assay for guinea pig Sigma Receptor, Non-selective Binding (AID 2283367)
Chain of guinea pig Sigma Receptor, Non-selective Binding, SIGMAR1 (gene 100135589) (Q60492 whole entry, looked up): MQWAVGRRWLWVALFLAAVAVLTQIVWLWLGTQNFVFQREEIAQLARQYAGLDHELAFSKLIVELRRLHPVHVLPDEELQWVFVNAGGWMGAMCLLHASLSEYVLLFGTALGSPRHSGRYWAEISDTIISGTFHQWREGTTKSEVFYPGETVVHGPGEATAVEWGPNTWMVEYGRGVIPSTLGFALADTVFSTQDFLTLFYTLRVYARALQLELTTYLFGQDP
Outline: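 Membranes from guinea pig brain incubated with radioligand and test chemical for 1 h, then filtered and scintillation-counted. Duplicate primary testing at 25 uM, with concentration-series follow-up for actives.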

PGR (gene 5241) = PGR (gene 5241) (UniProt P06401); assay: NVS_NR_hPR: NovaScreen (NVS) Nuclear Receptor Binding Assay for human Progestron Receptor (PR) (AID 2283360);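 also: active means loss of bound radioligand signal versus DMSO baseline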
Chain of PGR (gene 5241) (P06401 whole entry, looked up): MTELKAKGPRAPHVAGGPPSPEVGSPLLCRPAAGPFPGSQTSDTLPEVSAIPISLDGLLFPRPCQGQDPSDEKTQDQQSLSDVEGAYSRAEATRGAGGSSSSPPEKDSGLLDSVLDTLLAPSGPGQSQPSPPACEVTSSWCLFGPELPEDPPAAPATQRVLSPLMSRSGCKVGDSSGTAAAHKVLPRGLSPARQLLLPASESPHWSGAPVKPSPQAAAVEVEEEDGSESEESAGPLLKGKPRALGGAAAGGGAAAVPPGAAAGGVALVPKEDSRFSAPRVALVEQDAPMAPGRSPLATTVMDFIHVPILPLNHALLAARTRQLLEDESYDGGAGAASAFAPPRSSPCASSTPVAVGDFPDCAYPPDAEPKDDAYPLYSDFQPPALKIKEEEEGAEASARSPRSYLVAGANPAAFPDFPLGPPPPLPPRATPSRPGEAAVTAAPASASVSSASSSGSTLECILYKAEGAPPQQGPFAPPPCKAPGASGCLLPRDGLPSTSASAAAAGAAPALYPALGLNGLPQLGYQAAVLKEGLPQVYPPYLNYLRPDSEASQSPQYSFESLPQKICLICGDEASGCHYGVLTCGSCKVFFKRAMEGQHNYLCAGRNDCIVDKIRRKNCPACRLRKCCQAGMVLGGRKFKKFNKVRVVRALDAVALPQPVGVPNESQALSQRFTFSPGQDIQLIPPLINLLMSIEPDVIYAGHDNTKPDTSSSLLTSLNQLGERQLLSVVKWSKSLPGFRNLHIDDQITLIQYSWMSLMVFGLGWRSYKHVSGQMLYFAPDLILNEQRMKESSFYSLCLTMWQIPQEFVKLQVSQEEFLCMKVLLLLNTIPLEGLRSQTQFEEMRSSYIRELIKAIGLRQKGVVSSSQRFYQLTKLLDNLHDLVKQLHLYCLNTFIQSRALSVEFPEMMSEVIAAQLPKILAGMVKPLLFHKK
Outline: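 Competitive displacement of a labelled radioligand from T47D-derived receptor protein is measured in a cell-free format. Initial testing uses 25 uM in duplicate, with positive and negative controls on every plate.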

[5] = target: Nuclear receptor subfamily 1 group I member 2 (Homo sapiens) (UniProt O75469); assay: NVS_NR_hPXR: NovaScreen (NVS) Nuclear Receptor Binding Assay for human Pregnane X Receptor (PXR) (AID 2283365);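 also: a drop in FRET signal versus DMSO baseline means the compound binds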
Chain of Nuclear receptor subfamily 1 group I member 2 (Homo sapiens) (O75469 whole entry, looked up): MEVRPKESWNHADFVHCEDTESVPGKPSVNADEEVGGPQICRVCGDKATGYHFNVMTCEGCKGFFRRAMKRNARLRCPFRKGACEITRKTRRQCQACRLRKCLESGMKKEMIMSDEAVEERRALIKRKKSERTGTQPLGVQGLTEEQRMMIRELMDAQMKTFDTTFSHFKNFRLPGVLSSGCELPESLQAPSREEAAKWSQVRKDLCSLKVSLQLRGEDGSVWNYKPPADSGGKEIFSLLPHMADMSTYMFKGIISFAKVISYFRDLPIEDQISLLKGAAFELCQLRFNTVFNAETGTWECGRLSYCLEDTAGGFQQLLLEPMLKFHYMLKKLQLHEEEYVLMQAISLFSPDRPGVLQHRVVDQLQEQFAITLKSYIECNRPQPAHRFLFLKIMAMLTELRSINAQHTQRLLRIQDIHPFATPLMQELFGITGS
Outline: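 Human PXR binding measured by TR-FRET in a cell-free format, 2 h exposure. Single-concentration duplicates at 25 uM preceded concentration-response retests of actives; endpoint fitted positively relative to DMSO, loss of signal indicating binding.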

[6] = target: Estrogen receptor beta (Homo sapiens) (UniProt Q92731); assay: OT_ER_ERbERb_0480: Odyssey Thera (OT) 8-hour HEK293T Protein-Complementation Assay for Estrogen Receptor-beta/-beta Homodimer (AID 2283357);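 also: active means signal gain over DMSO baseline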
Chain of Estrogen receptor beta (Homo sapiens) (Q92731 whole entry, looked up, the tested form may be a part): as the sequence (Q92731 whole entry, looked up, the tested form may be a part) above
Outline: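 Homodimerization of ER-beta LBD measured by protein-fragment complementation in HEK293T; 8 h dosing; fixed, Draq5 counterstain; fluorescence intensity gain over DMSO baseline, positive fitting direction; laser scanning cytometry.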

**Q.** How did the outcome [1] turn out when `CCCCc1ccc2c(n1)[C@@H](c1ccc(OC)cc1C[C@H](C)C(=O)O)[C@H](C(=O)O)[C@H]2c1ccc2c(c1)OCO2` was run?
**A.** inactive

**Q.** What about the outcome [2] of the same molecule?
**A.** inactive

**Q.** For `Oc1ccc2ccccc2c1N=Nc1ccccc1`, which outcome [1] is on record?
**A.** inactive

**Q.** What about the outcome [3] of the same molecule?
**A.** inactive

**Q.** And the outcome [4]?
**A.** inactive

**Q.** `CCCCC(CC)COC(=O)CC(C(=O)OCC(CC)CCCC)S(=O)(=O)O` (stereo not given) was tested. Which outcome [1] did it give?
**A.** inactive

**Q.** What about the AC50 (PGR (gene 5241)) of the same molecule?
**A.** 18.7 µM (active)

**Q.** What about the AC50 [2] of the same molecule?
**A.** 5.89 µM (active)

**Q.** What about the AC50 [5] of the same molecule?
**A.** 1.03 µM (active)

**Q.** How did the outcome [1] turn out when `COc1cc(-c2nc(NC(=O)c3cc4cc(C)cc(C)c4n3CC(=O)O)sc2CCC2CCCCC2)c(OC)cc1Cl` was run?
**A.** inactive

**Q.** And the outcome [6]?
**A.** inactive

**Q.** And the outcome [2]?
**A.** inactive

**Q.** Which results are given for `CCOC(=O)C(C)(C)Oc1ccc(Cl)cc1`?
**A.** outcome [1]: inactive; outcome [6]: inactive; outcome (PGR (gene 5241)): inactive; outcome [2]: inactive

**Q.** For `CC(=O)OCCOCCOCCOC(C)=O`, which outcome [1] is on record?
**A.** inactive

**Q.** And the outcome [6]?
**A.** inactive

**Q.** What about the AC50 [5] of the same molecule?
**A.** 33.4 µM (active)

**Q.** Which results are given for `Cc1cccc([N+](=O)[O-])c1C`?
**A.** outcome [1]: inactive; outcome [6]: inactive; outcome [4]: inactive

**Q.** Which results are given for `CCOc1ccc2c(c1)C(C)=CC(C)(C)N2`?
**A.** outcome [3]: inactive; AC50 (PGR (gene 5241)): 9.2 µM (active); AC50 [4]: 16.4 µM (active)
